# Screening data deposited in PubChem BioAssay by several laboratories.
# CHT inh – inhibits the human high affinity choline transporter | CHT-expressing cells, membrane potential dye, choline response; stronger effect = lower value | B-score at 10 µM | actives 0.86% (n = 310,000);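 active means B-score over 3 SD under the library average, and starting fluorescence ratio not unusually high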;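 further: choline stimulus applied at its EC90 after an EC20 pre-addition; B-score computed on integrated fluorescence ratio after choline addition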
# CHT allo act – human CHT allosteric activation; AID 488977; CHT-expressing cells, membrane potential dye, choline EC20; stronger effect = higher value; LV-AA mutant CHT in HEK293 cells; B-score at 10 µM; actives 0.49% (n = 310,000);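 active means initial fluorescence not abnormally high and integrated response B-score, plate-corrected, over 3 SD above library mean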
# EP2 antag – blocks the human prostaglandin E2 receptor EP2. inhibition, % at 25 µM. actives 0.52% (n = 260,000). C6 glioma cells expressing human EP2, cAMP TR-FRET; cells stimulated with saturating PGE2;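 active means percent inhibition above 40 after rounding to a whole number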;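 further: rat C6 glioma host cells with rolipram phosphodiesterase inhibitor present; the protocol text gives 20 µM as final concentration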
# Target sequence (P43116 whole entry, looked up): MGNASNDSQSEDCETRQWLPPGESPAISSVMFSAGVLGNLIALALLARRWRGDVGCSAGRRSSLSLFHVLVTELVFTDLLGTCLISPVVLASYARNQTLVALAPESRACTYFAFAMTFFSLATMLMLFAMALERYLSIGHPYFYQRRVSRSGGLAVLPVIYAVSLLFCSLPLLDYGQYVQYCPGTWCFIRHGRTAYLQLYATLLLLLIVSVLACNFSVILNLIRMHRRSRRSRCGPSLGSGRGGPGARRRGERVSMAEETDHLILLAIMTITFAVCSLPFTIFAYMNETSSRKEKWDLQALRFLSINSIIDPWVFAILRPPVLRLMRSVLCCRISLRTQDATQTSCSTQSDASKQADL
# EP2 modulator – modulates human prostaglandin E2 receptor EP2 signaling | P43116 | induction, % at 25 µM | EP2-expressing cells, cAMP HTRF FRET, PGE2 co-stimulation | actives 0.83% (n = 260,000) | AID 940;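 active means compounds whose cAMP rise, as percent of the full-agonist control response, exceeds 60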;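 further: rat C6 glioma line stably carrying human EP2 under a CMV promoter; the protocol text gives 20 µM as final concentration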
# CHT act confirm – human CHT activation, confirmatory screen; shares compounds with CHT allo act; CHT-expressing cells, membrane potential dye fluorescence (FDSS); % of choline EC20–EC90 response window; HEK293 expressing CHT LV-AA mutant; choline added at its EC20; activation, % at 10 µM; actives 91% (n = 2,500); AID 504833;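 active means primary screen active, with duplicate mean activation above negative control mean plus 3 SD, cut at about 11% in these data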
# HEK293 MP dye – CHT activator counter-screen hit in parental HEK293 cells; ratio readout change at 10 µM, hits read low; actives 62% (n = 2,500); shares compounds with CHT allo act; membrane potential dye fluorescence (FDSS); measured after EC20 choline addition;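 active means duplicate-averaged ratio beyond 3 SD from buffer wells, up or down, though filed actives are nearly all decreases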
# A number is an active result; . = inactive; / = not tested or not shown. Hits are enriched below; roughly 2.1% of the tested compounds scored in any of these assays.
SMILES,CHT inh,CHT allo act,EP2 antag,EP2 modulator,CHT act confirm,HEK293 MP dye
COc1ccc(C2=CSC3=NCCN23)cc1Br,.,6.6,/,/,29,-47
COc1ccccc1NC(=O)C1CCN(S(=O)(=O)c2cc(Cl)ccc2Cl)CC1,/,/,.,.,/,/
Cc1c(C(O)CN2CCN(Cc3ccc4c(c3)OCO4)CC2)c2ccccc2n1C (stereo unspecified),.,6.8,.,.,31,-27
O=[N+]([O-])c1ccc(C2=CSC3=NCCN23)cc1,.,7.4,/,/,43,-61
Cc1ccc(N=C(N)N=C(N)N)cc1,.,.,.,.,/,/
Fc1ccc(-c2nc3ccncc3[nH]2)cc1,.,7.92,.,.,59.4,-64.8
CCCCCCCCCCOC(=O)Cn1c(COc2cccc(C)c2)[n+](C)c2ccccc21,.,.,/,/,.,-41
O=C(O)CCCC(=O)Nc1ccc2c(c1)OCO2,/,/,.,.,/,/
C/C(CCC1CC(C)(C)OC1=O)=N\NC(N)=S (stereo unspecified),.,.,.,.,/,/
CCCC[n+]1c(C)sc2cc(OC)ccc21,.,.,.,.,/,/
Cc1ccn2c(Nc3ccc4c(c3)OCO4)c(-c3ccccn3)nc2c1,.,6.3,.,.,51,.
CN(C)c1ccc2c3c(ccc(N(C)C)c13)COC2,.,14.6,.,.,24.4,-31
O=C(c1nc2ccccc2s1)C1CCN(C(=O)c2ccc(-c3ccc(F)cc3)o2)CC1,/,/,/,.,/,/
Cc1cc(=O)n2c3ccccc3n(CC(O)CN3CCCCC3)c2c1C#N (stereo unspecified),.,7.3,.,.,27,-44
CCN(CC)C(=O)c1nn(Cc2ccccc2)c(=O)c2ccccc12,.,.,/,/,/,/
Cc1ccc2cccnc2c1N,.,.,.,.,/,/
Cc1c(Cl)cccc1NC(=O)COC(=O)c1ccccn1,/,/,.,.,/,/
CCCn1c(=O)c2ccccc2n2c(SCCNCCO)nnc12,.,9.1,/,/,57.3,-51.5
Cc1sc2ncn3c(=O)n(CC(=O)N4CC(C)CC(C)C4)nc3c2c1C (stereo unspecified),/,/,/,.,/,/
O=C(c1cnn2cccnc12)N1CCCC(c2ncncc2-c2ccncc2)C1 (stereo unspecified),/,/,/,.,/,/
N#Cc1c(NCCN)nc(-c2ccco2)c2c1CCCC2,.,.,.,.,39,-73
Cc1cccc(-c2nc(CN3CCCC(C(=O)NC4CCC(C)CC4)C3)c(C)o2)c1 (stereo unspecified),.,.,.,.,/,/
COc1ccc(-c2csc(Nc3ccccc3)[n+]2Cc2ccccc2)cc1,.,.,.,.,/,/
CCCCCCCCCCOC(=O)Cn1c(COc2ccc(OC)cc2)[n+](C)c2ccccc21,.,13,/,/,28,-42
CCC(CC)C(=O)N1CCCC(c2nc3c(nnn3Cc3ccccc3Cl)c(=O)[nH]2)C1 (stereo unspecified),/,/,.,.,/,/
SMILES,CHT inh,CHT allo act,EP2 antag,EP2 modulator,CHT act confirm,HEK293 MP dye
O=C(CCC1CCCCC1)NCCN1C2=NC[C@@H](Cc3ccccc3)N2C[C@H]1Cc1ccc(O)cc1,.,13,.,.,37,.
COc1ccc(-n2c(-c3ccc(F)cc3)cnc2SCC(=O)NCc2ccco2)cc1,.,.,.,.,33.2,.
CSc1nc2nccc(-c3ccc(Oc4ccccc4)cc3)n2n1,.,.,.,.,/,/
CCOC(=O)CNC(=O)CSc1cc(C)nc2ccc(OC)cc12,.,.,.,.,44.4,-42.3
Cc1ccn2c(=O)c(C(=O)O)cnc2c1,.,.,.,.,/,/
CCCCn1c(CN(C)Cc2ccccc2)nc2c1c(=O)n(C)c(=O)n2C,.,6.6,.,.,.,.
CCOC(=O)c1cnc2cc(C)ccn2c1=O,.,8.5,.,.,52,-49
COc1ccc(N2CCN(c3ncnc4c3nnn4Cc3ccccc3)CC2)cc1,/,/,.,.,/,/
CCn1c(SCC(=O)Nc2ccc(OC)cc2)nnc1C1CCCCC1,/,/,.,.,/,/
C=CCOC(=O)C1=C(C)OC(N)=C(C#N)C1c1cc2ccc(C)cc2[nH]c1=O (stereo unspecified),/,/,.,.,/,/
Cc1ccn(CCNC(=O)c2cc3ccc(F)cc3[nH]2)n1,/,/,.,.,/,/
